# Measurements: PubChem BioAssay (NCATS)
# Where “and” joins values, the source holds several entries; their conditions need not be identical. Identical values can stand only once. Results filed as inconclusive are left out. Unmarked numbers belong to inactive results. Calls of active or inactive are those of the source. The call rests on the fitted dose curve; in most records, active means well fitted inhibition curve with a large enough effect; inconclusive means small, poorly fitted or top-dose-only effect; inactive means flat fitted curve, though single readings scatter.
# Key:
# [1] = qHTS profiling for inhibitors of Plasmodium falciparum proliferation (AID 504749); further: nearly all actives have a fitted effect of over 60% in size;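 on activity, negative = inhibition: 0% = DMSO vehicle and full inhibition = artemisinin control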; conditions: P. falciparum in erythrocytes, SYBR Green DNA, 72 h
# Method in brief: (§1)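 SYBR Green fluorescence of parasite DNA, read after lysis and overnight dark incubation, measured growth over 72 h in erythrocyte culture at 0.3% parasitemia and 2.5% hematocrit. Data normalised to DMSO and 0.29 uM artemisinin, with plate-drift correction.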
# [2] = test system: 3D7; experiment: as above; conditions: P. falciparum in erythrocytes, SYBR Green DNA, 72 h; series mostly up to 28.7 µM
# Method in brief: as §1
# [3] = test system: 7G8; experiment: as above; conditions: P. falciparum in erythrocytes, SYBR Green DNA, 72 h; series mostly up to 28.7 µM
# Method in brief: as §1
# [4] = at 28.7 µM (top of the series), parasite line A
# [5] = at 28.7 µM (top of the series), parasite line B
# Potency means the concentration at half of the fitted maximal effect.
smiles,measurement,setting,value
CCOC(=O)c1ccccc1C(=O)OCC,"activity, negative = inhibition",[1]; [4],8.38%
same,"activity, negative = inhibition",[1]; [5],-4.32%
same,Potency,[2],inactive
same,Potency,[3],inactive
NCC(O)c1cccc(O)c1 (stereo unspecified),"activity, negative = inhibition",[1]; [4],5.65%
same,"activity, negative = inhibition",[1]; [5],12%
same,Potency,[2],inactive
same,Potency,[3],inactive
O[C@H]1[C@H]2[C@H](O)CCCN2C[C@H]1O,"activity, negative = inhibition",[1]; [4],9.76%
same,"activity, negative = inhibition",[1]; [5],2.41%
same,Potency,[2],inactive
same,Potency,[3],inactive
ClC=C(Cl)Cl,"activity, negative = inhibition",[1]; [4],6.3%
same,"activity, negative = inhibition",[1]; [5],0.959%
same,Potency,[2],inactive
same,Potency,[3],inactive
Cn1sc(Cl)cc1=O,"activity, negative = inhibition",[1]; [4],11.9%
same,"activity, negative = inhibition",[1]; [5],7.44%
same,Potency,[2],inactive
same,Potency,[3],inactive
S=C=S,"activity, negative = inhibition",[1]; [4],2.86%
same,"activity, negative = inhibition",[1]; [5],20.2%
same,Potency,[2],inactive
same,Potency,[3],inactive
O=C(NC(=O)c1c(F)cccc1F)Nc1ccc(Cl)c(Oc2ncc(C(F)(F)F)cc2Cl)c1,"activity, negative = inhibition",[1]; [4],9.79%
same,"activity, negative = inhibition",[1]; [5],-1.85%
same,Potency,[2],inactive
N#CC1(N2CCCCC2)CCCCC1,"activity, negative = inhibition",[1]; [4],7.09%
same,"activity, negative = inhibition",[1]; [5],1.5%
same,Potency,[2],inactive
same,Potency,[3],inactive
c1cc2c(c(NC3=NCCN3)c1)CCCC2,"activity, negative = inhibition",[1]; [4],-15.6%
same,"activity, negative = inhibition",[1]; [5],-7.85%
same,Potency,[2],inactive
CCCC(C)(COC(N)=O)COC(=O)NC1CC1 (stereo unspecified),"activity, negative = inhibition",[1]; [4],8.1%
same,"activity, negative = inhibition",[1]; [5],1.21%
same,Potency,[2],inactive
Oc1cc(Cl)c(Cl)cc1Cl,"activity, negative = inhibition",[1]; [4],4.1%
same,"activity, negative = inhibition",[1]; [5],-8.4%
same,Potency,[2],inactive
same,Potency,[3],11.2 µM (active)
CC(=O)OC1CN2CCC1CC2 (stereo unspecified),"activity, negative = inhibition",[1]; [4],-1.93%
same,"activity, negative = inhibition",[1]; [5],13.1%
same,Potency,[2],inactive
same,Potency,[3],inactive
N#CC(C#N)=Cc1cc(O)c(O)c(O)c1,Potency,[1]; parasite line A,11.2 µM (active)
same,Potency,[1]; parasite line B,11.2 µM (active)
same,Potency,[2],10 µM (active)
same,Potency,[3],4.47 µM (active)
CC(Cc1ccccc1)NC=O (stereo unspecified),"activity, negative = inhibition",[1]; [4],1.78%
same,"activity, negative = inhibition",[1]; [5],3.72%
same,Potency,[2],inactive
same,Potency,[3],inactive
O=C1CN(O)C(c2ccccc2)=c2cc(Cl)ccc2=N1,"activity, negative = inhibition",[1]; [4],7.13%
same,"activity, negative = inhibition",[1]; [5],1.2%
same,Potency,[2],inactive
CCC(=O)O[C@@](Cc1ccccc1)(c1ccccc1)[C@@H](C)CN(C)C,"activity, negative = inhibition","[1]; at 12.8 µM (top of the series), parasite line A",-5.92%
same,"activity, negative = inhibition","[1]; at 12.8 µM (top of the series), parasite line B",-0.756%
same,Potency,[2],inactive
C[N+]1(C)CCCCC1COC(=O)C(O)(c1ccccc1)c1ccccc1 (stereo unspecified),"activity, negative = inhibition",[1]; [4],-21.5%
same,"activity, negative = inhibition",[1]; [5],-9.17%
same,Potency,[2],inactive
same,Potency,[3],inactive
C#CC(C)(O)CC (stereo unspecified),"activity, negative = inhibition",[1]; [4],3.88%
same,"activity, negative = inhibition",[1]; [5],-6.77%
same,Potency,[2],inactive
same,Potency,[3],inactive
[O]=[Cr](=[O])([OH])[O][Cr](=[O])(=[O])[OH],"activity, negative = inhibition",[1]; [4],-8.13% and -2.73%
same,"activity, negative = inhibition",[1]; [5],-2.72% and -3.46%
same,Potency,[2],inactive
same,Potency,[3],inactive
Cc1sc2ccccc2c1CC1=NCCN1,"activity, negative = inhibition",[1]; [4],5.82%
same,"activity, negative = inhibition",[1]; [5],-2.48%
same,Potency,[2],inactive
same,Potency,[3],10 µM (active)
O=C(NCNC(=O)NC1C(=O)NC(=O)N1CO)NC1C(=O)NC(=O)N1CO (stereo unspecified),"activity, negative = inhibition",[1]; [4],15.1%
same,"activity, negative = inhibition",[1]; [5],8.84%
same,Potency,[2],inactive
same,Potency,[3],inactive
O=[N+]([O-])c1ccc(F)c([N+](=O)[O-])c1,"activity, negative = inhibition",[1]; [4],14.6%
same,"activity, negative = inhibition",[1]; [5],11.6%
same,Potency,[2],inactive
same,Potency,[3],inactive
c1csc(C2(N3CCCCC3)CCCCC2)c1,"activity, negative = inhibition",[1]; [4],-2.88%
same,"activity, negative = inhibition",[1]; [5],1.73%
same,Potency,[2],inactive
same,Potency,[3],inactive
O=[N+]([O-])c1cc(I)c(O)c(I)c1,"activity, negative = inhibition",[1]; [4],-8.29%
same,"activity, negative = inhibition",[1]; [5],-20.5%
same,Potency,[2],inactive
same,Potency,[3],inactive
CCC1C(C)=NN=C(c2ccc(OC)c(OC)c2)c2cc(OC)c(OC)cc21 (stereo unspecified),"activity, negative = inhibition",[1]; [4],12.9%
same,"activity, negative = inhibition",[1]; [5],13.3%
same,Potency,[2],inactive
same,Potency,[3],14.1 µM (active)
C[C@]12CCC(=O)C[C@@H]1CC[C@@H]1[C@@H]2CC[C@]2(C)[C@@H](O)CC[C@@H]12,"activity, negative = inhibition",[1]; [4],-12.4%
same,"activity, negative = inhibition",[1]; [5],4.65%
same,Potency,[2],inactive
same,Potency,[3],inactive
CNC(=O)OCC[N+](C)(C)C,"activity, negative = inhibition",[1]; [4],18.2%
same,"activity, negative = inhibition",[1]; [5],8.99%
same,Potency,[2],inactive
same,Potency,[3],inactive
O=c1[nH]cc(N(CCCl)CCCl)c(=O)[nH]1,"activity, negative = inhibition",[1]; [4],-0.577%
same,"activity, negative = inhibition",[1]; [5],-4.63%
same,Potency,[2],inactive
same,Potency,[3],inactive
C[CH2][Hg][S]c1ccccc1C(=O)O,Potency,[1]; parasite line A,2.82 µM (active)
same,Potency,[1]; parasite line B,3.16 µM (active)
same,Potency,[2],1.78 µM (active)
same,Potency,[3],1.12 µM (active)
C=CCN=C=S,"activity, negative = inhibition",[1]; [4],-3.28%
same,"activity, negative = inhibition",[1]; [5],7.56%
same,Potency,[2],inactive
same,Potency,[3],inactive
ClC(Cl)(Cl)Cl,"activity, negative = inhibition",[1]; [4],12.6%
same,"activity, negative = inhibition",[1]; [5],5.77%
same,Potency,[2],inactive
same,Potency,[3],inactive
O=CC=O,"activity, negative = inhibition",[1]; [4],6.37%
same,"activity, negative = inhibition",[1]; [5],0.163%
same,Potency,[2],inactive
same,Potency,[3],inactive
COc1ccc2c(c1OC)C(=O)OC2C1c2cc3c(cc2CCN1C)OCO3 (stereo unspecified),"activity, negative = inhibition",[1]; [4],9.94%
same,"activity, negative = inhibition",[1]; [5],3.46%
same,Potency,[2],inactive
same,Potency,[3],inactive
COc1ccc2c3c1O[C@H]1C(=O)CC[C@H]4[C@@H](C2)N(C)CC[C@]314,"activity, negative = inhibition",[1]; [4],0.497%
same,"activity, negative = inhibition",[1]; [5],-7.39%
same,Potency,[2],inactive
same,Potency,[3],inactive
